Hits are enriched below; roughly 19% of the tested compounds scored in any of these assays.
HT1080NT lethal = qHTS for induction of synthetic lethality in tumor cells producing 2HG: qHTS for the HT-1080-NT fibrosarcoma cell line; HT-1080-NT fibrosarcoma viability, CellTiter-Glo ATP luminescence, 48 h; Potency, µM (highest dose often 46.1 µM), for the others: at the highest dose activity, negative = less viability, usual class: cytotoxic; 360,000 tested, 1.6% active; AID 686970, 2013;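 further: NT is the 2HG producing partner of a matched IDH1 knockdown line; potency means the concentration at half of the fitted maximal effect; 0% = DMSO-treated cells and -100% = media-only wells without cells; nearly all actives have a fitted effect of over 55% in size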
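Viability of the 2HG-overproducing fibrosarcoma line after 48 hours of compound exposure at 37 degrees C was determined by luminescence with CellTiter-Glo, and concentration-effect curves were then fitted and categorized.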
IL1B secr inh = qHTS for Inhibitors of Inflammasome Signaling: IL-1-beta AlphaLISA Primary Screen; THP-1 LPS/ATP IL-1B secretion, AlphaLISA, 16 h; stronger effect = lower value; AID 743279, 2014; 360,000 tested, 4.7% active; activity change, % at 57.5 µM; in the data active means activity change below about -50%; inconclusive means mostly about -30% to -49%
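THP-1 cells pretreated 1 hr with compounds (up to 57.5 uM final), then stimulated with LPS (250 ng/mL final) plus ATP (1.25 mM final); secreted IL-1B measured by AlphaLISA after 16 hr, decreased signal indicating inhibition.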
DT40 TDP1 no CPT = qHTS for Inhibitors of human tyrosyl-DNA phosphodiesterase 1 (TDP1): qHTS in cells in absence of CPT; DT40 Tdp1-/- hTDP1 cells, no CPT, ATP luminescence, 48 h; Potency, µM (titrated, usually from 46.2 µM), for the others: top-dose activity change, negative = growth inhibition, usual class: inhibitors; 420,000 tested, 15% active; further: potency means the concentration at half of the fitted maximal effect; nearly all actives have a fitted effect of over 55% in size
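Growth of hTDP1-complemented DT40 Tdp1-knockout cells is measured by ATP luminescence after at least 48 hr compound exposure at 37 °C, with DMSO substituting for the 20 nM CPT used in the parallel screen.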
HT1080 IDH1KD tx = qHTS for induction of synthetic lethality in tumor cells producing 2HG: qHTS for the HT-1080-IDH1KD cell line; HT-1080 IDH1 knockdown viability, ATP luminescence, 48 h; Potency, µM (highest dose often 46.1 µM), inactives show at the top dose activity, negative = toxicity, hits mostly cytotoxic; 360,000 tested, 2% active;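 further: potency means the concentration at half of the fitted maximal effect; 0% = DMSO wells and -100% = cell-free medium wells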
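Knockdown cells (IDH1KD HT-1080) received compounds 2 h after plating at 750 cells/well and were kept 48 h at 37 °C in 5% FBS RPMI. A CellTiter-Glo luminescence read gave % activity for curve fitting.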
DT40 TDP1 CPT = qHTS for Inhibitors of human tyrosyl-DNA phosphodiesterase 1 (TDP1): qHTS in cells in presence of CPT. AID 686979, 2013. Potency, µM (titrated, usually from 46.2 µM), for the others: at the highest dose activity change, negative = growth inhibition, usual class: inhibitors. chicken DT40 Tdp1-/-;hTDP1 cells + 20 nM CPT, ATP luminescence, 48 h. 420,000 tested, 12% active; further: potency means the concentration at half of the fitted maximal effect; nearly all actives have a fitted effect of over 55% in size
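Chicken DT40 Tdp1-/- cells complemented with human TDP1, 400 cells/well, exposed to compounds plus 20 nM camptothecin for at least 48 h at 37 C; viability read as ATP content by CellTiter-Glo luminescence.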
Starred values were filed as active, the others as inactive; ? = inconclusive; nt = no result shown; [ ] = dose if it differs, or a comment. Unless noted, the call rests on the fitted dose curve; in most records, active means well fitted curve in the direction sought with a large enough effect; inconclusive means small, poorly fitted or top-dose-only effect, or another doubt; inactive means no such curve, though single readings can be large; an effect the other way counts as inactive or inconclusive. Unless noted, on the % scale 0 is the no-effect control and ±100 the full control effect.

SMILES	HT1080NT lethal	IL1B secr inh	DT40 TDP1 no CPT	HT1080 IDH1KD tx	DT40 TDP1 CPT
c1ccc(-c2nnc(C3CC(c4ccncc4)=NO3)o2)cc1 (centres undefined)	17%	25	3%	15%	-8%
CC(=O)c1cccc(NC(=O)C2=CC(c3ccc4c(c3)OCO4)=NS(=O)(=O)N2C)c1	-2%	-16	16µM*	1%	?
CCN(CC1COc2ccccc2O1)C(=S)NCCCN(C)C (centres undefined)	0%	-13	18µM*	-15%	16µM*
O=C(c1ccc(S(=O)(=O)N2CCc3ccccc3C2)cc1)N1CCCCC1	-4%	22	26µM*	-4%	?
COc1cccc2[nH]c3ccccc3c(=O)c12	2%	0	?	2%	-94%
COc1ccc(CCN2CC(C(=O)OCc3ccccc3Cl)CC2=O)cc1OC (centres undefined)	6%	32	-29%	12%	16%
S=c1[nH]nc(-c2cc(-c3ccccc3)n[nH]2)n1/N=C/C(Br)=C/c1ccccc1	7.3µM*	-99*	2.6µM*	5.8µM*	2.9µM*
CC(=O)c1ccc(N2CCN(c3ccc(S(=O)(=O)NCCCN(C)C)cc3[N+](=O)[O-])CC2)cc1	2%	-19	23µM*	-20%	23µM*
CCc1ccccc1NC(=O)c1ccc(F)c(S(=O)(=O)N2CCN(c3ccccc3OC)CC2)c1	nt	nt	13µM*	nt	15µM*
CCN(CC)C(=O)CSc1nnc(CNc2ccc(F)cc2)n1-c1ccccc1	-3%	4	-27%	-5%	-20%
COc1ccc(C(=O)C2CCN(CC(=O)Nc3ccc(C)cc3)CC2)cc1	?	-10	29µM*	-7%	-22%
C=CCn1c(COc2ccc(Cl)cc2)nnc1SCC(=O)N/N=C/c1cccc(O)c1	-16%	1	?	-1%[9.24 µM]	?
CCC(=O)N1CCC1(C)C(=O)Nc1ncc(C)s1 (centres undefined)	1%	7	-3%	15%	-20%
CCN(CC)CCNC(=S)NC(=O)c1cn(-c2ccccc2)nc1-c1ccc(OC)cc1	-19%	?	?	?	?
O=C(OCc1nnc(-c2cccs2)o1)C1=NN(c2ccccc2)C(=O)CC1	10%	1	?	1%	3%
Cc1nn(-c2ccc(N3CCOCC3)nn2)c(C)c1CCC(=O)NCc1ccccc1	9%	-4	19%	19%	3%
COc1cccc(-n2ccn(CC(=O)c3ccc(F)cc3)c(=O)c2=O)c1	nt	nt	13%	nt	-1%
CCOc1ccc(OCCC(=O)OCC(=O)N2CCN(S(=O)(=O)c3ccc(Cl)cc3)CC2)cc1	?	-85*	23µM*	?	?
Cc1c(C(=O)N2CC3CCC2C3)sc2ncnc(NCCc3c[nH]c4ccccc34)c12 (centres undefined)	nt	nt	23µM*	nt	?
Cc1cc(C(=O)CN2C(=O)NC3(CCCCC3)C2=O)c(C)n1Cc1ccc2c(c1)OCO2	1%	39	23µM*	-8%	8.2µM*
O=C(C1CCC(=O)N(C2CCCCCC2)C1)N1CCN(c2ccccc2Cl)CC1 (centres undefined)	?	13	21µM*	1%	?
Nc1nc(CN2CCN(Cc3ccccc3)CC2)nc(Nc2ccc3c(c2)OCCO3)n1	-1%	12	-26%	-6%	-29%
Cc1cccc(C)c1NC(=O)C(=O)NCC(c1ccc2c(c1)OCO2)N1CCN(C)CC1 (centres undefined)	nt	nt	-4%	nt	-8%
CCOC(=O)c1c(-c2ccc(-c3ccccc3)cc2)csc1NC(=O)c1cccc(N2C(=O)CCC2=O)c1	14%	2	6.5µM*	10%	8.2µM*
Cc1ccc(N2CCN(/N=C/c3sccc3C)CC2)cc1	4%	-16	-29%	7%	-18%
SMILES	HT1080NT lethal	IL1B secr inh	DT40 TDP1 no CPT	HT1080 IDH1KD tx	DT40 TDP1 CPT
COc1cccc(-c2nnc(NC(=O)c3ccc(S(=O)(=O)N4CCOCC4)cc3)o2)c1	-14%	31	12µM*	-22%	23µM*
Cc1ccc(C2(C)NC(=O)N(CC(=O)Nc3ccc(Cl)c(S(=O)(=O)N4CCCCC4)c3)C2=O)cc1 (centres undefined)	-9%	-14	18µM*	-8%	?
COc1ccc2[nH]c3c(c2c1)CCN1C(=O)N([C@@H](C)C(=O)NCc2ccc(C)cc2)C(=O)[C@]31C	-3%	3	?	2%	-22%
c1ccc(-c2c[n+]3c(n2-c2ccccc2)SCC3)cc1	-3%	-10	21µM*	?	?
CC(C)(C)c1ccc(C(=O)Nc2cc(-c3ccccc3)nn2-c2ccccc2)cc1	nt	nt	?	nt	-25%
COc1ccc(CCn2c(=N)c(C(=O)NCC3CCCO3)cc3c(=O)n4ccccc4nc32)cc1 (centres undefined)	-2%	-15	8.2µM*	1%	5.8µM*
Cc1ccccc1-c1cnc(C(O)c2ccc(Cl)c(F)c2)[nH]1 (centres undefined)	-20%	-62*	-23%	-15%	29µM*
COCCn1nnnc1C(CC(C)C)N1CCN(c2cccc(OC)c2)CC1 (centres undefined)	2%	-1	-26%	6%	-24%
Nc1c(C(=O)NCCN2CCOCC2)c2nc3ccccc3nc2n1CCc1ccccc1F	?	-63*	?	?	?
O=S(=O)(c1cccc(NC(=S)Nc2ccc(Br)cc2Cl)c1)N1CCOCC1	0%	27	29µM*	-7%	16µM*
Cc1ccc(CSc2nc3c(cc2C#N)CCC3)cc1	19%	0	-2%	10%	-9%
CCCOc1ccccc1/C=C1/C(=O)ON=C1C	6%	-52*	?	3%	?
COc1ccc(OCCNC(=O)c2ccc3nc(C)c(N(C)Cc4ccc(NC(C)=O)cc4)n3c2)cc1	-3%	-8	16µM*	15%	16µM*
CCc1nc2ccc(C(=O)NCCc3ccc(OC)cc3OC)cc2nc1CC	nt	nt	18µM*	nt	26µM*

Screening data from PubChem BioAssay.
